SW480 rerep: DNA re-replication induction in SW480 cells. SW480 DNA re-replication, Hoechst DNA content imaging, 48 h. Potency, µM (doses to about 46.1 µM), without a hit: top-dose re-replication activation, usual class: activators. actives 1.8% (n = 340,000); further: % of control where 0% means no effect; nearly all actives have a fitted effect of over 55% in size
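DNA re-replication was detected as more nuclei of elevated Hoechst intensity after 48 hr exposure to compound (23 nL pinned per well of 250 cells).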
HT1080 IDH1KD tx: kills HT-1080 cells with IDH1 knockdown | HT-1080 IDH1 knockdown viability, ATP luminescence, 48 h | Potency, µM (series often up to 46.1 µM), inactives show top-dose activity, negative = toxicity, most hits filed as cytotoxic | actives 2% (n = 360,000) | AID 686971;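 further: 0% = DMSO wells and -100% = cell-free medium wells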
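After a 2 h attachment period, IDH1KD HT-1080 cells took pin-transferred compound for 48 h at 37 °C; ATP-based luminescence after 10 min room-temperature reagent incubation reported viability.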
KB-3-1 cytotox: kills parental KB-3-1 adenocarcinoma cells. KB-3-1 viability, CellTiter-Glo ATP luminescence, 72 h. Potency, µM (highest dose often 46.1 µM), most hits filed as cytotoxic. actives 1.4% (n = 400,000). AID 1347075; further: on the % scale 0 is the no-effect control and ±100 the full control effect; nearly all actives have a fitted effect of over 60% in size
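Cells are dispensed, compounds pinned in, plates held at 37 °C for 72 h, then CellTiter-Glo is added and luminescence read after 10 minutes. Cell line: parental KB-3-1 in phenol-red-free DMEM, 10% FBS.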
HT1080NT lethal: kills 2HG-producing HT-1080-NT fibrosarcoma cells. HT-1080-NT fibrosarcoma viability, CellTiter-Glo ATP luminescence, 48 h. Potency, µM (highest dose often 46.1 µM), for the others: at the top dose activity, negative = less viability, most hits filed as cytotoxic. actives 1.6% (n = 360,000). AID 686970;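 further: NT is the 2HG producing partner of a matched IDH1 knockdown line; 0% = DMSO-treated cells and -100% = media-only wells without cells; nearly all actives have a fitted effect of over 55% in size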
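HT-1080-NT; 750 cells/well; 5% FBS RPMI; 48 h compound, 37 degrees C; CellTiter-Glo luminescence; curve fitting and curve-class assignment.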
MCF10A rerep: DNA re-replication induction in MCF 10a cells. Potency, µM (top dose mostly 46.1 µM), for inactives: at the highest dose activity, positive = re-replication, most hits filed as activators. actives 2.9% (n = 350,000). MCF 10A DNA re-replication, Hoechst nuclear intensity, 48 h; further: % of control where 0% means no effect; nearly all actives have a fitted effect of over 50% in size
KB-V1 MDR tox: kills drug-selected multidrug resistant KB-V1 cells | Potency, µM (titrated, usually from 46.1 µM), most hits filed as cytotoxic | actives 3.4% (n = 400,000) | KB-V1 MDR cells viability, CellTiter-Glo, 72 h | AID 1347076; further: on the % scale 0 is the no-effect control and ±100 the full control effect; nearly all actives have a fitted effect of over 60% in size
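Cytotoxicity toward P-gp-expressing KB-V1 cells was determined as loss of CellTiter-Glo luminescence after 72 h at 37 degrees C. Compounds were tested in quantitative HTS format across a concentration range, with curves fitted to normalized data.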
An asterisk follows results filed as active; i = inactive; ? = inconclusive; nt = not tested or not shown; [ ] = remark or other dose. Sampled rows, rich in hits. Any-hit rate of the full collection: about 8%. The call rests on the fitted dose curve; in most records, active means well fitted curve in the direction sought with a large enough effect; inconclusive means small, poorly fitted or top-dose-only effect, or another doubt; inactive means no such curve, though single readings can be large; an effect the other way counts as inactive or inconclusive. Potency means the concentration at half of the fitted maximal effect.

SMILES	SW480 rerep	HT1080 IDH1KD tx	KB-3-1 cytotox	HT1080NT lethal	MCF10A rerep	KB-V1 MDR tox
Cc1ccc2nc(NC(=O)c3ccc(S(=O)(=O)N4CCC(C)CC4)cc3)sc2c1	nt	nt	i	nt	nt	i
N#Cc1ccc(C(=O)CSc2nnc(-c3ccc(C(F)(F)F)cn3)s2)cc1	3.3µM*	10%	i	12%	26%	i
COc1ccc(OCC(O)CNC(=O)c2ccccc2)cc1 (configuration not stated)	-20%	5%	i	1%	1%	i
COc1cc(/C=N/N(CCO)C2=NS(=O)(=O)c3ccccc32)cc(OC)c1OC	-8%	-13%	i	3%	14%	i
FC(F)(F)c1ccc(N2CCN(c3ncnc4c3nnn4Cc3ccccc3Cl)CC2)cc1	-1%	8%	i	20%	3%	i
CCn1c2ccccc2c2nc3cc(OC)c(OC)cc3nc21	18µM*	?	?	?	2.9µM*	2.1µM*
O=C(NC(c1ccc(F)cc1)c1ccc2ccccc2n1)C1CCN(CCOc2ccc(Cl)cc2)CC1 (configuration not stated)	nt	21µM*	?	?	nt	?
CCC(C)n1c(SCC(=O)NCCc2ccc(S(N)(=O)=O)cc2)nc2ccsc2c1=O (configuration not stated)	8%	9%	i	6%	-3%	i
O=C(CCl)N(Cc1ccccc1)c1ccccc1	5.8µM*	16µM*	?	10µM*	16µM*	i
COc1ccccc1Sc1nc(-c2ccccn2)ncc1OC	?	?	?	-9%	-3%	i
CCOCC(=O)Nc1c(C(=O)Nc2ccccc2OC)oc2ccccc12	-5%	-1%	i	2%	-1%	1.8µM*
O=C(CN1CCC(C(=O)c2ccc3c(c2)OCCO3)CC1)Nc1ccccc1C(F)(F)F	4%	-16%	i	3%	16µM*	i
CCN(CC)C(=O)CSC(Nc1ccc(F)cc1)=C(C#N)C#N	1%	6%	i	-3%	-1%	i
COc1cc(/C=C/C(=O)Nc2cc(C(F)(F)F)ccc2Cl)cc(OC)c1OC	?	?	?	-29%	4%[9.22 µM]	?
CCn1c(CC(=O)Nc2cccc(Cl)c2Cl)nnc1SCCOc1ccc(OC)cc1	-9%	1%	i	12%	4%	21µM*
CCc1ccc(OCC(=O)NC(=S)Nc2cccc(CO)c2)c(Br)c1	-11%	-3%	i	11%	-12%	i
Cc1ccc(S(=O)(=O)Nc2ccccc2/C=N/c2nc3ccccc3n2C)cc1	5%	21µM*	?	?	13µM*	i
CCn1c2ccccc2c2cc(NC(=O)c3cccc(OC)c3)ccc21	7.9µM*	?	?	13µM*	?	?
CC(=O)C1=C(c2ccccc2)OC(N)=C(C#N)C1c1ccccc1C (configuration not stated)	-6%	6%	i	10%	-1%	i
O=C(O)CSC1CC(=O)N(c2ccc(F)cc2)C1=O (configuration not stated)	nt	3%	i	2%	nt	i
COc1cc2c(cc1OC)C(c1cc(Br)ccc1F)N(C(=O)CCl)CC2 (configuration not stated)	14%	21µM*	?	21µM*	3.3µM*	i
O=C(OCc1cc(=O)n2nc(-c3cccs3)sc2n1)c1ccccc1Br	nt	nt	i	nt	nt	i
O=C(Nc1nnc(-c2ccco2)o1)c1ccc([N+](=O)[O-])s1	?	?	?	?	21µM*	?
CCCCC(=O)Nc1ccc(S(=O)(=O)N2CCCCC2c2cccnc2)cc1 (configuration not stated)	-4%	-10%	i	-1%	1%	i
COc1cc(C2C3=C(COC3=O)Oc3cc4c(cc32)OCO4)cc(OC)c1OC(C)=O (configuration not stated)	0.13µM*	?	0.23µM*	?	?	0.65µM*
SMILES	SW480 rerep	HT1080 IDH1KD tx	KB-3-1 cytotox	HT1080NT lethal	MCF10A rerep	KB-V1 MDR tox
Cc1ccc(/C=C/C(=O)N2CCN(c3ccc(F)cc3)CC2)o1	-1%	0%	?	3%	?	18µM*
O=C(CC(=O)c1ccccn1)c1ccccc1	?	?	?	-10%	-5%	13µM*
Cc1ccc2c(C)c(C)c(=O)n(C)c2c1	-2%	13%	i	9%	2%	15µM*
N=c1oc2cc(O)ccc2cc1C(=O)Nc1ccc(Cl)cc1	2.6µM*	?	?	-4%	1.6µM*	i
O=C(NCC1CCCO1)c1ccc(CS(=O)(=O)c2ccc(Cl)cc2)o1 (configuration not stated)	-6%	5%	i	16%	24%	23µM*
CCOc1ccccc1NC(=O)C(OC(=O)c1cnccn1)c1ccccc1 (configuration not stated)	1%	2%	i	10%	3%	18µM*
O=C(NCCCn1ccnc1)c1ccc(-c2cccc(Cl)c2Cl)o1	6%	-15%	nt	0%	?	nt
COc1cc(C=O)ccc1OCC(=O)Nc1cccc(S(=O)(=O)N(C)c2ccccc2)c1	-2%	-2%	i	6%	16%	i
CC(C)C(=O)N1CCN(c2ccccc2NC(=O)COc2ccccc2)CC1	3%	3%	i	-8%	10%	?
CC(C)CCNC(=O)CCn1nc(-c2ccccc2)ccc1=O	4%	29%	i	14%	-2%	i
CC1CCCN(C(=S)NCc2ccccc2)C1 (configuration not stated)	3%	1%	i	2%	6%	i
CC(=O)Nc1cccc(NC(=O)c2ccco2)c1	-12%	-12%	i	-4%	10%	i
COC(=O)[C@@]1(Cc2ccc(F)cc2)[C@H]2c3cc(C(=O)N4CCCC4)n(Cc4ccc(C)c(F)c4F)c3C[C@H]2CN1C(=O)c1ccccc1	nt	?	?	?	nt	23µM*
CCCCC(CCC(=O)Nc1ccccc1C(=O)OCC)C(=O)O (configuration not stated)	-5%	10%	i	0%	-2%	i
CC1=C(C(=O)N(C)C)C(c2ccc(N3CCOCC3)cc2)NC(=O)N1 (configuration not stated)	18µM*	9%	i	3%	0.92µM*	i
Cc1cc(C(=O)CSc2nnnn2-c2ccc(O)cc2)c(C)n1Cc1ccc2c(c1)OCO2	-3%	-5%	?	-1%	?	15µM*
O=C(CC1Nc2ccccc2NC1=O)Nc1cc(Cl)cc(Cl)c1 (configuration not stated)	1.8µM*	-30%	i	-11%	?	i

Screening data from PubChem.
